PubChem BioAssay
Calls of active or inactive are those of the source. Unless noted, no stated cut-off is given here; in the data, active means inhibition above about 33%; inactive means the rest.

Legend:
[1] = StAR promoter reporter inhibitors, counter-screen for LRH-1 inverse agonist project, cell-based, luminescence, high throughput (AID 651611; in the data active means inhibition above about 28%); conditions: StAR promoter luciferase reporter counterscreen, at 3.6 µM, stronger effect = higher value
[2] = molecular target: Nuclear receptor subfamily 5 group A member 2 (Homo sapiens) (UniProt O00482); assay: LRH-1 (NR5A2) inverse agonists, retest, confirmation, cell-based, luminescence (AID 651613; in the data active means inhibition above about 42%;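 further: HEK293T cells co-transfected with LRH-1 and StAR promoter luciferase reporter; 0% = vehicle wells and 100% = parental cells lacking receptor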); conditions: cell-based LRH-1 luciferase reporter, inverse agonism; at 3.6 µM; stronger effect = higher value
Nuclear receptor subfamily 5 group A member 2 (Homo sapiens), sequence (O00482 whole entry, looked up): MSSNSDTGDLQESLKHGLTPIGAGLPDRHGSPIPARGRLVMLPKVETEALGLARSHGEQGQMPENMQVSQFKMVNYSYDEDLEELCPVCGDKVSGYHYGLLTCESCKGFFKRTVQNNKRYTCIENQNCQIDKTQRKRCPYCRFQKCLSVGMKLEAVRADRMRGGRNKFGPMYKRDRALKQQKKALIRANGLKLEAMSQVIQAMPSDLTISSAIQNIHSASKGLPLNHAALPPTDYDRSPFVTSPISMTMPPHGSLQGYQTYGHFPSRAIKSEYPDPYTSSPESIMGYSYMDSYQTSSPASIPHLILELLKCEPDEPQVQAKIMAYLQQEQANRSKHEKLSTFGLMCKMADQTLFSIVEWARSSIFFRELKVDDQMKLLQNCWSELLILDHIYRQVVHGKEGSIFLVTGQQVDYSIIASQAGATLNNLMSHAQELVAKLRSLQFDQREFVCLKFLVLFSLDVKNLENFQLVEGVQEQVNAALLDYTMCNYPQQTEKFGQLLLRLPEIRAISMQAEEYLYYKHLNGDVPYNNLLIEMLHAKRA

[3] = molecular target: Steroidogenic factor 1 (Homo sapiens) (UniProt Q13285); assay: SF1 (NR5A1) inverse agonists, counter-screen for LRH-1 inverse agonist project, cell-based, luminescence, high throughput (AID 651614; in the data active means inhibition above about 44%;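 further: cells cotransfected with StAR promoter reporter and SF1 expression vector; 0% = vehicle on cells with receptor and 100% = vehicle on cells lacking receptor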); conditions: cell-based SF1 luciferase reporter, at 3.6 µM, stronger effect = higher value
Steroidogenic factor 1 (Homo sapiens), sequence (Q13285 whole entry, looked up, the tested form may be a part): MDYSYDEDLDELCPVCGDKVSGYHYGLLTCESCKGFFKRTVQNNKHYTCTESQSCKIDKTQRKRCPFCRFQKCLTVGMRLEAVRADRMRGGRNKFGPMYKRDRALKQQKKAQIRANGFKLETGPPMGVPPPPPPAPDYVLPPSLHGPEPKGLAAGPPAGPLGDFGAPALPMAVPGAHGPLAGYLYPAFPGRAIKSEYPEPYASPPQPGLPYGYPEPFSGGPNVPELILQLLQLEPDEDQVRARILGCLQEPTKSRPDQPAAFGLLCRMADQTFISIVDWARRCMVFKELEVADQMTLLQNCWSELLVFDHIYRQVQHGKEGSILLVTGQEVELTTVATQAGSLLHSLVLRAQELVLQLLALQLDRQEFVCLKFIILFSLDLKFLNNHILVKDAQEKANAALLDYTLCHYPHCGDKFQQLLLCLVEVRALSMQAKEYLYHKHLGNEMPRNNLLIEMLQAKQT

[4] = VP16 transactivation reporter inhibitors, counter-screen for LRH-1 inverse agonist project, cell-based, luminescence, high throughput (AID 651615); conditions: Gal4-VP16 luciferase reporter cells, at 3.6 µM, stronger effect = higher value

SMILES | inhibition [1] | inhibition [2] | inhibition [3] | inhibition [4]
CCOC(=O)CCCc1ccc(/C(C)=N/NC(N)=S)cc1 | 21.6% (inactive) | 62.4% (active) | 68.6% (active) | 26.4% (inactive)
CCOc1ccc(CCNC(=O)COC(=O)CSc2ccccc2C)cc1OCC | 2.02% (inactive) | 49% (active) | 41% (inactive) | 8.24% (inactive)
CC1OC(CC(=O)O)CC2=C1C(=O)c1c(O)cccc1C2=O (stereo not drawn) | 95.4% (active) | 111% (active) | 98.2% (active) | 95.8% (active)
O=C(Nc1ccc(N2CCN(C(=O)c3ccc(Cl)cc3)CC2)cc1)c1ccc([N+](=O)[O-])o1 | 24.9% (inactive) | 51.9% (active) | 66.2% (active) | 1.04% (inactive)
C/C(=N/N1CCN(Cc2cccc3ccccc23)CC1)c1cccnc1 | -12% (inactive) | -17.6% (inactive) | -2.52% (inactive) | -2.08% (inactive)
COc1ccc(-c2nn(C)c(=O)c3ccccc23)cc1NS(C)(=O)=O | 49.6% (active) | 53.6% (active) | 41.2% (inactive) | -52.2% (inactive)
O=C(Nc1ccc(N2CCN(C(=O)c3cccs3)CC2)cc1)c1ccc([N+](=O)[O-])o1 | 43.4% (active) | 67.3% (active) | 70.4% (active) | 7.47% (inactive)
CC1=[N+](C)c2c(ccc3cccnc23)C1(C)C | 12.2% (inactive) | 38.6% (inactive) | 58.7% (active) | 29.2% (inactive)
N#CC1=C(N2CCOCC2)/C(=C\c2ccccc2)CC1 | 14.8% (inactive) | 51.9% (active) | 46.6% (active) | 8.41% (inactive)
CNc1nc2sc3c(c2c(=O)n1C)CC(C)(C)SC3 | 2.32% (inactive) | 34.9% (inactive) | 45.6% (active) | -1.52% (inactive)
CCn1c2ccccc2c2cc(/C=N/n3c(-c4cc(C)[nH]n4)n[nH]c3=S)ccc21 | 11.8% (inactive) | 4.98% (inactive) | 31.7% (inactive) | 7.75% (inactive)
CC1Cc2ccccc2N1C1=CC(=O)CC(C)(C)C1 (stereo not drawn) | 21.4% (inactive) | 55.3% (active) | 51.9% (active) | -3.44% (inactive)
COc1ccc(Oc2ccccc2/C=N/O)cc1 | 2.42% (inactive) | 57% (active) | 58.1% (active) | 42.5% (active)
CN1CCN(c2ccccc2NC(=O)c2ccc(-c3cccc([N+](=O)[O-])c3)o2)CC1 | 11.9% (inactive) | 42.9% (active) | 49.6% (active) | 2.32% (inactive)
Cc1ccc(-n2c(SCC(=O)NCc3ccco3)nc3sc4c(c3c2=O)CC(C)(C)SC4)cc1 | 17.6% (inactive) | 56.1% (active) | 44.8% (active) | 6.61% (inactive)
Cn1c(=O)c2c(nc(CN3CCOCC3)n2CC(=O)c2ccccc2)n(C)c1=O | -4.41% (inactive) | -0.49% (inactive) | 1.97% (inactive) | 5.48% (inactive)
C/C(=N\NC(N)=S)c1ccc(Cl)s1 | 16.8% (inactive) | 55.8% (active) | 35.5% (inactive) | 21.2% (inactive)
C/C(=N\NC(N)=S)c1ccncc1 | 6.9% (inactive) | 54.2% (active) | 49% (active) | 3.01% (inactive)
Cc1cc(OCC(=O)N2CCC(O)CC2)c2c(C)cc(=O)oc2c1 | 5.07% (inactive) | 44.8% (active) | 35.2% (inactive) | -6.7% (inactive)
Cc1ccc2nsnc2c1NC(=O)c1ccc([N+](=O)[O-])o1 | 14.4% (inactive) | 57.8% (active) | 55.7% (active) | -22.5% (inactive)
O=[N+]([O-])c1ccc(N2CCCC2)cc1N1CCCC1 | 9.77% (inactive) | 56.8% (active) | 60.4% (active) | 8.32% (inactive)
CCC(NC(=O)c1cc(COc2cc(C)c(Cl)c(C)c2)on1)c1ccncc1 (stereo not drawn) | 0.99% (inactive) | 52.5% (active) | 50.9% (active) | 8.52% (inactive)
Nc1ccc(Oc2ccc(Cl)cc2)cc1 | 1.47% (inactive) | 35.2% (inactive) | 31% (inactive) | -7.96% (inactive)
Cc1ccccc1OCC(=O)N/N=C/c1ccc([N+](=O)[O-])o1 | 18.6% (inactive) | 57.5% (active) | 60% (active) | 9.63% (inactive)
CC(NC(=O)c1ccc([N+](=O)[O-])o1)C1CC2CCC1C2 (stereo not drawn) | 3.5% (inactive) | 49.1% (active) | 44.2% (active) | 10.8% (inactive)
CCN(CC)S(=O)(=O)c1ccc(NC(=O)c2ccc(CN3CCOCC3)cc2)cc1 | 23.9% (inactive) | 57.5% (active) | 57.4% (active) | 54.4% (active)

SMILES | inhibition [1] | inhibition [2] | inhibition [3] | inhibition [4]
O=C(c1ccc([N+](=O)[O-])o1)N1CCc2ccccc21 | -6.72% (inactive) | 51.8% (active) | 59% (active) | -36.3% (inactive)
O=C(Nc1c(Cl)ccc2nsnc12)c1ccc([N+](=O)[O-])o1 | 17.1% (inactive) | 65.1% (active) | 64.9% (active) | -11.9% (inactive)
COc1ccc(CCNC(=O)CSc2nc3[nH]ncc3c(=O)n2-c2ccc(C)c(Cl)c2)cc1OC | 13.2% (inactive) | 61.3% (active) | 56.5% (active) | -6.41% (inactive)
Cc1ccc(-n2nc(C)c(NC(=O)CCl)c2C)cc1 | 35.8% (active) | 47% (active) | 57.2% (active) | -120% (inactive)
Cc1cc(NC(=O)c2ccc([N+](=O)[O-])o2)ccc1NC(=O)c1ccco1 | 1.92% (inactive) | 50.6% (active) | 55.5% (active) | -13.8% (inactive)
CC[C@@H](C(=O)[C@@H](C)[C@@H](O)[C@H](C)[C@@H]1O[C@@H]([C@@H](CC)C(=O)O)CC[C@@H]1C)[C@H]1O[C@]2(C=C[C@@H](O)[C@]3(CC[C@@](C)([C@H]4CC[C@](O)(CC)[C@H](C)O4)O3)O2)[C@H](C)C[C@@H]1C | 87% (active) | 103% (active) | 92.7% (active) | 92.3% (active)
CS(=O)(=O)c1ccc(-c2cc(NC=O)c3ncc(-c4ccc(F)cc4)n3c2)cc1 | 13.9% (inactive) | 56% (active) | 55% (active) | 1.21% (inactive)
COc1cccc(-c2cnc3c(NC(C)=O)cc(-c4ccc(S(C)(=O)=O)cc4)cn23)c1 | 15.6% (inactive) | 53.3% (active) | 41.6% (inactive) | -13.3% (inactive)
N#Cc1c2ccc([N+](=O)[O-])cc2[n+]([O-])n1-c1ccccc1 | 58.2% (active) | 81.5% (active) | 75.4% (active) | -21.2% (inactive)
O=C(COC(=O)c1ccc(Br)cc1)Nc1ccccc1Br | 9% (inactive) | 50.5% (active) | 50.1% (active) | 1.81% (inactive)
COc1ccc(N2CCN(C(=O)CN3C(=O)NC4(CCCCCC4)C3=O)CC2)cc1 | 7.32% (inactive) | 46.6% (active) | 43.3% (active) | -4.03% (inactive)
Cc1ccc(Nc2nc(-c3cccnc3)nc3ccccc23)cc1 | 36.1% (active) | 54.1% (active) | 59.5% (active) | 14% (inactive)
CC1(C(=O)NCc2ccc(Cl)cc2)CCN1C(=O)Cc1ccc(Cl)cc1Cl (stereo not drawn) | 16% (inactive) | 44.1% (active) | 46.5% (active) | 4.22% (inactive)
CC(C)[C@H](NC(=O)OCc1ccccc1)C(=O)OCC(=O)Nc1ccc(N2CCOCC2)cc1 | 10.9% (inactive) | 59.9% (active) | 59.2% (active) | -0.29% (inactive)
CCOc1ccc(NC(=O)CSc2nc3ccccc3c(=O)n2CCCC(=O)NCC2CCCO2)cc1 (stereo not drawn) | 1.46% (inactive) | 41.9% (active) | 40.1% (inactive) | -6.22% (inactive)
Cc1ccc(N2CC(C(=O)Nc3nc4ccc(S(C)(=O)=O)cc4s3)CC2=O)cc1 (stereo not drawn) | 12.4% (inactive) | 52.6% (active) | 48.4% (active) | -0.21% (inactive)
CN(C)S(=O)(=O)c1cccc(CSCc2cccc(S(=O)(=O)N(C)C)c2)c1 | 7.72% (inactive) | 59% (active) | 38.9% (inactive) | 46.1% (active)
COc1cccc(C2c3cc4c(cc3OC(NNC(N)=O)C2C)OCO4)c1O (stereo not drawn) | 24.7% (inactive) | 59% (active) | 60.1% (active) | 26.5% (inactive)
N#Cc1cc(Br)ccc1N=C1CCCN1c1ccccc1 | 2.82% (inactive) | 44.5% (active) | 42.6% (inactive) | 0.34% (inactive)
COc1ccccc1-n1c(SCC(=O)Nc2ccc(Cl)cc2)nc(O)c(Cc2ccccc2)c1=O | 16.2% (inactive) | 55.1% (active) | 56% (active) | 0.94% (inactive)
O=[N+]([O-])c1ccc(N2CCN(S(=O)(=O)c3ccccc3)CC2)cc1NCc1cccnc1 | 6.64% (inactive) | 61% (active) | 43.3% (active) | 14.6% (inactive)
Cn1cnnc1SCC(=O)Nc1ccc(N2CCOCC2)cc1 | 7.69% (inactive) | 59.5% (active) | 34.5% (inactive) | -9.61% (inactive)
COc1cccc(C(=O)COc2cccc(NC(=O)c3cccc([N+](=O)[O-])c3)c2)c1 | 14.4% (inactive) | 62.4% (active) | 59.3% (active) | 2.28% (inactive)
COc1cc(N)c2ncccc2c1Br | 16.6% (inactive) | 17.8% (inactive) | 26.6% (inactive) | -4.59% (inactive)
Cc1ccc(NC(=O)CSc2ccc3c(c2)OCCO3)c(O)c1 | 11.1% (inactive) | 54.6% (active) | 46.5% (active) | 35.5% (active)
Cc1ccc(-c2nc3ncccc3o2)cc1NC(=O)c1ccc([N+](=O)[O-])o1 | 24.2% (inactive) | 57.8% (active) | 69.4% (active) | -15.3% (inactive)
